We go through 40 sequences from the supplement of paper PMC6555819.

In the first assay the test system is PXR:RXRa (NR concentration 270 nM, RXRa partner concentration 90 nM). The assay is described as follows: PBM binding z-score (relative to random genomic background probes); higher = stronger binding; sequences stand for … in GC…GCGATTGACAGCGTAGAATGAAGG
The essentials: (§1)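 Each nuclear receptor dimer, without ligand, was incubated for 1 h on custom Agilent 4×180K protein-binding microarrays. Binding was detected with antibodies against each partner (one per run), and scanned fluorescence was regression-normalized. The binding z-scores are referenced to random human genomic background probes.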
Sequence CGAACTAGGTCATTGACAGGACAGAGAATAGTAA had a PBM binding z-score of 1.5.

In turn, CGCACGAGGGCATGAGTTGATAGCAAATGCCGAT registered a PBM binding z-score of 0.438.

Regarding ACAGACAGGTGAGTGAAGATAACTCAGCTGGACG, the PBM binding z-score was -0.523.

The sequence GCGACTGGGGCATCCGCAGGTTACCATAACTTAA registered a PBM binding z-score of 0.263.

Turning to ACTAGCAGGCCAAGTGTGGGTCACTCAAACAAAG, the PBM binding z-score is 0.546.

In turn, GATACAGGGTCAAGGCGAGAGTACGCGTATTGAT showed a PBM binding z-score of 3.76.

In the case of ACAGACAGGTGAGTAAAGGTAACTCAGCTGGACG, the PBM binding z-score is 0.082.

ACTAGTTGGTCAGCTGAGGTCACCCACAATTCGG had a PBM binding z-score of 5.45.

CCGAGTGGGGCAAGGTTACCATAACGCACAGCCA registered a PBM binding z-score of 0.439.

CAAACTAGGTCAAGAGGTCAAAATCCGCTTCCCG returned a PBM binding z-score of 5.89.

CCGACTTGGGCATAAGGTTACCATAAGCCAGCCC gave a PBM binding z-score of 0.211.

CGTTACGGGTCACTGACAGGTTATAGCATTTGGA yielded a PBM binding z-score of 3.75.

On to CGAGCTAGGTCATCCAGGACAGTGAATACATTGA, for which the PBM binding z-score came out at 1.88.

Consider CCTAGTTGGTCAAGTTCACACACGCTATAGGTAC, for which the PBM binding z-score was determined as 3.63.

The sequence CGTCCAAGGTCATAGGAGGTCAGTGTAGACAGAT came in with a PBM binding z-score of 6.7.

In the case of CCTAGTTGGTCAGCAGGTCACACACCGGATATGA, the PBM binding z-score came to 2.42.

CGTCCAAGGCCAGCAGGTCAGTGAAAGCGACGTG displayed a PBM binding z-score of 0.29.

Regarding TCTATTATTTGATTAGGGCAACCGAAACAGCGGA, the PBM binding z-score amounted to 0.756.

The subject of another assay is PXR homodimer (NR concentration 270 nM). The description is as above. The procedure, abridged:
as §1
Consider CCGACTGGGGCATAAGGTTACTATAAGCCAGCCC, for which the PBM binding z-score is -0.23.

CTCGAAAGGTCGGTTGAGGTGAGTACACGGATAA: the PBM binding z-score worked out at 0.172.

In turn, AATACAGGGTCACTATGCCAGAGTAGGTACGAAT displayed a PBM binding z-score of 0.523.

Turning to TAGCCTAGGTCAGATCGGGCCTGTATACGCTATA, the PBM binding z-score is -0.728.

Regarding TATACAGGGTCAAAGGCCAGGGTACGAATGTCGA, the PBM binding z-score stood at 0.905.

For the sequence TCTAGTTGGTCACGGAGGTCACACTCGACGGGTA, the PBM binding z-score was found to be 1.37.

Take AGTTAAAGTTCACTAGGTAACGTAAGATTCAGCT: the PBM binding z-score came out at 2.11.

The sequence CCTTACGGGTCACTGACAGGTTATACCATTTGGA returned a PBM binding z-score of 0.348.

As for ACCGAAAGGTCGTGAGGTGAGTATACAGAAAGGC, the PBM binding z-score was -0.242.

In the case of CGTCCAAGGTGAAGGTCAGTGAAAGAGACTCGAA, the PBM binding z-score is -0.222.

ATCTCTAGGTAGGACTCAGTTCAGTGAAGAACGC: the PBM binding z-score is 1.95.

Turning to ACTATTAGTTGAGACGACGGCAACCGATAGGTTG, the PBM binding z-score is -0.0364.

Sequence ATCACTAGGTAAGACTCAGTTCAGTGAAGAACGC returned a PBM binding z-score of 0.972.

On to TCATATAGGTAAATGCTAGGTGTAAGTCCGATCT, for which the PBM binding z-score is -0.0284.

For the sequence CTCGAAAGGTCGTGCTCAGGTGGGTATACCAAAC, the PBM binding z-score was 0.555.

In the case of AGAATGAGCTTATTAAGATCAGGGAATTGCGGTC, the PBM binding z-score is -0.13.

For the sequence TCTCGGAGGACACGACAGGTCAGAGCTCGACATC, the PBM binding z-score is -0.142.

Consider TCTTGTAGATCAGGCAGGTTAAGAAAGCCTGAGT, for which the PBM binding z-score is -0.218.

Sequence GATACAGGGTCAGCTAGAGGCCAAAGTATGGAAA yielded a PBM binding z-score of 0.247.

The sequence CCTATTAGTTGACCATAAGGGTAACCGAAGCTCG returned a PBM binding z-score of 1.04.

In turn, ATCTCTAGGTAAAGATAGTTCAGTGGATGCAAAT gave a PBM binding z-score of 0.373.

With CAGCCTAGGTCAGTGCCAGTATAGGAGGAACGTT, the PBM binding z-score is -0.197.

CGAACTAGGTCATTGACAGGACAGAGAATAGTAA: the PBM binding z-score is -0.262.

CGCACGAGGGCATGAGTTGATAGCAAATGCCGAT: the PBM binding z-score was -0.109.

ACAGACAGGTGAGTGAAGATAACTCAGCTGGACG: the PBM binding z-score is -0.597.

With GCGACTGGGGCATCCGCAGGTTACCATAACTTAA, the PBM binding z-score was -0.637.

As for ACTAGCAGGCCAAGTGTGGGTCACTCAAACAAAG, the PBM binding z-score was -0.107.

Turning to GATACAGGGTCAAGGCGAGAGTACGCGTATTGAT, the PBM binding z-score is 0.46.

For the sequence ACAGACAGGTGAGTAAAGGTAACTCAGCTGGACG, the PBM binding z-score is -0.77.

ACTAGTTGGTCAGCTGAGGTCACCCACAATTCGG returned a PBM binding z-score of 1.71.

Consider CCGAGTGGGGCAAGGTTACCATAACGCACAGCCA, for which the PBM binding z-score is 0.123.

CAAACTAGGTCAAGAGGTCAAAATCCGCTTCCCG registered a PBM binding z-score of 1.57.

For the sequence CCGACTTGGGCATAAGGTTACCATAAGCCAGCCC, the PBM binding z-score was -0.364.

With CGTTACGGGTCACTGACAGGTTATAGCATTTGGA, the PBM binding z-score was -0.254.

Take CGAGCTAGGTCATCCAGGACAGTGAATACATTGA: the PBM binding z-score came out at 0.935.

In turn, CCTAGTTGGTCAAGTTCACACACGCTATAGGTAC came in with a PBM binding z-score of 5.51.

As to CGTCCAAGGTCATAGGAGGTCAGTGTAGACAGAT, the PBM binding z-score worked out at 3.78.

Regarding CCTAGTTGGTCAGCAGGTCACACACCGGATATGA, the PBM binding z-score was 0.562.

CGTCCAAGGCCAGCAGGTCAGTGAAAGCGACGTG: the PBM binding z-score is -0.389.

In turn, TCTATTATTTGATTAGGGCAACCGAAACAGCGGA yielded a PBM binding z-score of 2.04.
